This assay is described as follows: NCI Yeast Anticancer Drug Screen. Data for the bub3 strain (AID 167). Conditions: S. cerevisiae bub3 mutant strain, hits give high values. On the procedure: Growth inhibition of yeast strains with defined genetic alterations is measured as a screen for potential anti-cancer activity. Selected strains with alterations in DNA damage repair or cell cycle control were exposed to compounds and growth inhibition was measured relative to vehicle treated controls. The strain used in this assay is bub3

[1] abbreviates: at 5.0 µM (retest, dose inferred, filed as 0.5).
The mark [2] stands for this setting: at 50.0 µM (retest, dose inferred, filed as 5.0).

Each structure is given as a SMILES string. The panel holds about 79,000 compounds, 15% with a hit somewhere; the sample as a whole holds those more often. Values without a mark were called inactive. Active and inactive are the calls of the source. No stated cut-off is given here; in the data, active means growth inhibition above about 70%; inactive means the rest.

As to `CCN(CC)C(=S)N/N=C(/C)c1cccc(/C(C)=N\NC(=S)N(CC)CC)n1`, the growth inhibition was 7% (at 1.2 µM); 13% (at 3.7 µM); 39% under setting [1]; 16% (at 11.0 µM); 56% (at 33.0 µM); 90% (active) under setting [2]. In addition, the growth inhibition was 65.2% (at 50.0 µM) and 84% (active) (at 100.0 µM).
As to `Cc1ccc(-c2ccc(Nc3c4ccccc4nc4ccccc34)cc2)cn1`, the growth inhibition runs as follows: (at 1.2 µM) -5%; (at 3.7 µM) -45%; under setting [1], 5%; (at 11.0 µM) -12%; (at 33.0 µM) 79% (active); under setting [2], 84% (active). Also, the growth inhibition (at 50.0 µM) was 25.5% and the growth inhibition (at 100.0 µM) is 36%.
In the case of `Oc1ccc(NCn2c(=S)sc3ccccc32)cc1`, the growth inhibition by setting is: (at 1.2 µM) 14%; (at 3.7 µM) 32%; under setting [1], 32%; (at 11.0 µM) 26%; (at 33.0 µM) 68%; under setting [2], 98% (active). Moreover, the growth inhibition was 73.2% (active) (at 50.0 µM) and 98% (active) (at 100.0 µM).
For the compound `Cc1ccc(S(=O)(=O)Oc2cc(Cl)c(Cl)cc2Cl)cc1`, the growth inhibition runs as follows: (at 1.2 µM) 1%; (at 3.7 µM) 3%; under setting [1], 4%; (at 11.0 µM) 3%; (at 33.0 µM) -2%; under setting [2], 40%. In addition, the growth inhibition by setting is: (at 50.0 µM) 10.2%; (at 100.0 µM) -4%.
For the compound `CC[C@@]1(O)C(=O)OCc2c1cc1n(c2=O)Cc2cc3c(CN(C)C)c(O)ccc3nc2-1`, the growth inhibition is, setting by setting: (at 1.2 µM) 0%; (at 3.7 µM) -1%; under setting [1], -3%; (at 11.0 µM) -3%; (at 33.0 µM) -14%; under setting [2], -10%. For the same compound, the growth inhibition is -14.6% (at 50.0 µM) and -11% (at 100.0 µM).

These data come from PubChem BioAssay (NCI).
